Results reported in PubChem BioAssay AID1240 (Sanford-Burnham Center for Chemical Genomics, 2008).
The whole screen tested about 50,000 compounds, of which about 800 (1.6%) showed an effect of 50% or more. Shown is part of a subset that was picked to be rich in strong results.

Molecular target: Bcl-2-like protein 10 (Homo sapiens) (UniProt Q9HD36)
Test: Phenotype converters, Bcl-B/TR3 peptide binding displacement, primary biochemical FP (AID 1240);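 also: 0% = Bcl-B with tracer peptide and DMSO and 100% = tracer peptide lacking Bcl-B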
Conditions: GST-Bcl-B / FITC-TR3 peptide fluorescence polarization; stronger effect = higher value; compound at 3.75 mg/L

Sequence of Bcl-2-like protein 10 (Homo sapiens) (Q9HD36 whole entry, looked up): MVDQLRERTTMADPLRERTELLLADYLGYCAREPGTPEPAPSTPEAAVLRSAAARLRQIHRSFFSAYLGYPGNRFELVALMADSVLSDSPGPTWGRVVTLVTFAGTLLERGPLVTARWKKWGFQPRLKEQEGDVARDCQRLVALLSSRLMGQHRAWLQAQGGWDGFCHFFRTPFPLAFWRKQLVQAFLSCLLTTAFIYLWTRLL

SMILES | displacement [%]
COc1ccc(OCC(O)CN(C)S(=O)(=O)O)cc1 (stereo not given) | -6.7
Cc1cc(/C=C2/SC(=S)NC2=O)c(C)n1-c1ccc(F)cc1 | -6.4
O=C(COC(=O)CN1C(=O)c2ccccc2C1=O)Nc1cccc2ccccc12 | -8.1
C=CCc1cccc2cc(C(=O)Nc3ccc(OCC)cc3)c(=O)oc12 | 53.1
Cc1ccc(/C=C/C(=O)Nc2ccc([N+](=O)[O-])cc2)o1 | 11.8
CCCCOc1ccc(N2C(=O)c3cccc4cccc(c34)C2=O)cc1 | 0.2
O=C1NC(=S)N/C1=C/c1cccc(O)c1 | -6.7
COc1ccc(OC)c(/C=C/C(=O)Oc2cc(C)cc(C)c2)c1 | 11.8
COc1cc(C(=O)Nc2ccc(Br)cn2)cc(OC)c1OC | -1.3
COCCOC(=O)c1ccc(NC(=O)COc2ccc3c(C)cc(=O)oc3c2)cc1 | 90.3
CCOc1ccc(/C=C2\SC(=S)N(c3ccc(OC)cc3)C2=O)cc1OC | 114
COc1cccc(/C=c2/sc3nc4ccccc4n3c2=O)c1 | 92.4
CCCC(=O)NC(c1ccco1)c1c(O)ccc2ccccc12 (stereo not given) | 6.6
Cc1ccc(OCc2nc(-c3cccnc3)no2)c(Br)c1 | 10.7
Cc1ccc(OCC(=O)Nc2cc(Cl)cc(Cl)c2)cc1 | 12.4
CC(C)(C)c1cc(C2=C(Cl)C(=O)c3ccccc3C2=O)cc(C(C)(C)C)c1O | 6.9
COc1ccc(NC(=O)CN(c2ccc(Cl)cc2)S(C)(=O)=O)c(OC)c1 | 10.7
O=C(CCN1C(=O)/C(=C/c2cccs2)SC1=S)Nc1cccc(F)c1 | -21.4
C=C1CC(C)OC(c2ccccc2O)C1 (stereo not given) | -4.4
CCOc1ccc2oc(-c3ccccc3)c(C(=O)O)c2c1 | 5.4
COc1ccc(Br)cc1/C=C/C(=O)Nc1ccc(-c2nc3ncccc3o2)cc1 | -4.5
CCOc1ccccc1NC(=O)CN1C(=O)/C(=C/c2cccc(Br)c2)SC1=S | 78.7
O=C1OC(c2ccc(Cl)cc2)=C/C1=C\c1ccc2c(c1)OCO2 | -19.4
O=C1NN(c2ccccc2)C(=O)/C1=C/c1ccc(-c2ccc(F)cc2)o1 | 8.1
COc1cc(C(=O)NCc2cccc3ccccc23)cc(OC)c1OC | 9.9

SMILES | displacement [%]
C/C(=N/NC(=O)c1sc2cc(F)ccc2c1Cl)c1cccs1 | 132
NS(=O)(=O)c1ccc(NC(=O)COc2ccc3ccccc3c2)cc1 | 3
CCc1ccccc1NC(=O)c1cncc(Br)c1 | 5.4
COc1ccccc1OCCOc1cccc(/C=C2/SC(=S)N(C)C2=O)c1 | 95.5
O=C1N/C(=N/N=C\c2ccc(-c3ccc(Cl)cc3)o2)SC1Cc1ccccc1 (stereo not given) | 17
O=c1[nH]c(=O)n(-c2cccc(Cl)c2)c(O)c1C=NCCCn1ccnc1 | 142
O=C1/C(=C/c2c3ccccc3nc3ccccc23)Sc2ccccc21 | -0.5
CCN1CCN(Cc2c(O)ccc3ccccc23)CC1 | 13.6
Cc1ccc(-c2csc(/C(C#N)=C\c3ccc(C)s3)n2)cc1 | -2.9
Cc1ccc(OCC(=O)NC(C)c2ccccc2)cc1C (stereo not given) | 89.2
O=C(CCN1C(=O)/C(=C/c2cccs2)SC1=S)Nc1cccnc1 | 135
O=C(Nc1ccc(S(=O)(=O)N2CCc3ccccc32)cc1)c1ccc(-c2ccccc2)cc1 | 89.5
COc1cc2c(C)nc3c(c(C)nn3-c3ccccc3)c2cc1OC | 59.5
Cc1ccc(Nc2ccc([N+](=O)[O-])c3nonc23)cc1 | -2.1
CCc1ccc(C(=O)CC2(O)C(=O)Nc3ccc(Br)cc32)cc1 (stereo not given) | 2.3
C/C(=N\N1CCN(c2ccccc2)CC1)c1ccc(F)cc1 | -8.7
CCOc1ccc(/C=C2\SC(=S)N(CCC(=O)Nc3cccnc3)C2=O)cc1 | 77
O=C(CN1C(=O)/C(=C/c2ccccc2)SC1=S)Nc1cccc(Br)c1 | 11.9
Cn1c(/C=C/c2cn(C)c3ccccc23)nc2ccccc2c1=O | 40.9
Cc1ccc(C(=O)Nc2ccc(S(=O)(=O)N3CCc4ccccc43)cc2)cc1 | 1.6
COC(=O)C1=NN(C(=O)c2ccccc2)C(O)(C(C)(C)C)C1 (stereo not given) | -3.6
CC1(C)Nc2ccccc2N(Cc2ccc(Cl)c(Cl)c2)C1=O | -7.9
CC(C)CCn1c(=O)[nH]c2ccccc21 | 10.2
O=C1CC(Nc2ccc(F)cc2)C(=O)N1c1ccccc1C(F)(F)F (stereo not given) | 1.1
Cc1cc(C)c2nc3s/c(=C\c4ccc(-c5cc([N+](=O)[O-])c(C)cc5C)o4)c(=O)n3c2c1 | -20.8

SMILES | displacement [%]
CCOc1ccc(/C=C2/NC(=S)NC2=O)cc1 | 10.8
CC1=C(C(=O)Nc2ccccc2C)C(c2ccc(F)cc2)NC(=O)N1 (stereo not given) | 16.2
COc1ccc(N2C(=O)NC(=O)/C(=C/c3ccc(-c4ccc([N+](=O)[O-])cc4C)o3)C2=O)cc1 | 13.6
Cc1ccc(N2C(=O)/C(=C/c3ccc(Oc4ccc([N+](=O)[O-])cn4)cc3)C(=O)NC2=S)c(C)c1 | 7.3
Cc1ccc(/C=C2\SC(N3CCC(C)CC3)=NC2=O)cc1 | -15
CCOC(=O)C1CCN(S(=O)(=O)c2ccc(F)cc2)CC1 | -8
CCOc1ccc(/C=C2/SC(=S)NC2=O)cc1Cl | 11.7
COc1ccc(C=C2C(=O)N(c3ccccc3)C(=S)N(c3ccccc3)C2=O)c(OC)c1 | 10.9
Clc1ccccc1C=NN1CCN(Cc2ccccc2Cl)CC1 | -2.4
CC(C)(CNC(=O)c1cccnc1)CNC(=O)c1cccnc1 | 7.9
Cc1cc2nc(-c3ccc(NC(=O)COc4ccccc4[N+](=O)[O-])cc3)oc2cc1C | -0.7
O=C(c1ccc2nc3c4ccccc4c4ccccc4c3nc2c1)N1CCOCC1 | 18.3
Cc1nc2cc(-c3ccco3)[nH]n2c(=O)c1C | 17
COC(=O)c1c(NC(=O)/C=C/c2ccco2)sc(C)c1C | -12.6
O=C1NC(=O)N(c2ccccc2)C(=O)/C1=C\c1cccn1-c1cccc([N+](=O)[O-])c1 | -2.6
CCOc1ccc(N2C(=O)NC(=O)/C(=C\c3ccc(N(CC)CC)cc3OC)C2=O)cc1 | 55.1
O=C(Nc1ccc2c(c1O)C(=O)c1ccccc1C2=O)c1ccccc1 | 12.7
COc1ccc(C2C(C(=O)OC(C)C)=C(C)N=c3s/c(=C/c4c[nH]c5ccccc45)c(=O)n32)cc1 (stereo not given) | 99.1
Cc1cc(NS(=O)(=O)c2ccc(N/C=C/C(=O)c3cccs3)cc2)nc(C)n1 | 2.1
CCOc1c(I)cc(/C=C2\C(=O)ON=C2c2ccccc2)cc1OC | 3.5
COc1ccc2nc(NC(=O)COc3ccc(Cl)cc3)sc2c1 | 14.5
COc1cccc(NC(=O)CCN2C(=O)/C(=C/c3ccc(C)cc3)SC2=S)c1 | 39.1
COc1cc(/C=C(\C#N)c2nc3ccccc3[nH]2)c(Br)cc1O | -96.8
COn1c(=O)c(-c2ccccc2)[n+]([O-])c2ccccc21 | 15.9
Cc1cc(C)c2nc(Nc3nc4ccccc4c(=O)[nH]3)nc(C)c2c1 | 9.2

SMILES | displacement [%]
O=[N+]([O-])c1ccc(N2CCOCC2)cc1NC1CC1 | 4
CCOC(=O)C1=C(O)/C(=C\c2ccc([N+](=O)[O-])cc2)N=C1C | 1.5
COc1cc2c(C)nc3c(c(C)nn3C)c2cc1OC | -1.5
COc1ccc(-n2nnnc2C(Cl)(Cl)c2nnnn2-c2ccc(OC)cc2)cc1 | 5.8
Cc1cc(C)n(C2CC(=O)N(c3ccccc3)C2=O)n1 (stereo not given) | 0.8
COc1ccc(/C=C2/SC(N)=NC2=O)c(OC)c1 | -3.2
C/C(=N\NC(=O)c1ccncc1)c1ccco1 | -4.8
Cc1cccc(N2CCN(C(=O)Nc3ccc(Cl)c(Cl)c3)CC2)c1C | -0.9
Cn1c(=O)c(-c2ccccc2N)nc2ccccc21 | -5.4
O=C(CCN1C(=O)/C(=C\c2cccs2)SC1=S)Nc1ccc(Cl)cc1 | 77.4
COc1ccc2c(c1)C1C=CCC1C(c1cccc([N+](=O)[O-])c1)N2 (stereo not given) | -2.3
O=C(Nc1nc(-c2ccc(F)cc2)cs1)c1ccccc1[N+](=O)[O-] | 8.9
O=C1NC(=O)N(c2ccccc2)C(=O)/C1=C\c1ccc(-c2cccc([N+](=O)[O-])c2)o1 | 39.3
COc1ccc(NC(=O)CN(c2cc(OC)ccc2OC)S(C)(=O)=O)cc1 | 13.1
O=c1c2c(nc3cc(-c4ccc(I)cc4)[nH]n13)CCS2 | 97.5
O=C1C(Cl)=C(N2CCOCC2)C(=O)C(Cl)=C1/C=C/N1CCOCC1 | 24.3
COc1ccc(Br)cc1/C=C/C(=O)Nc1cccc(-c2nc3ncccc3o2)c1C | 95.3
CC(C)c1ccc(C2OC3(C(=O)c4ccccc4C3=O)C3C(=O)N(c4ccc(Cl)c(Cl)c4)C(=O)C23)cc1 (stereo not given) | 4.5
COc1cc(C=C2C(=O)NC(=O)NC2=O)ccc1OCCSc1ccc(C)cc1 | 64.1
COc1ccc(C2SCC(=O)N2CCc2ccc(OC)c(OC)c2)c(OC)c1 (stereo not given) | -6.4
CNC(=O)c1c(-c2ccccc2)oc2ccc(O)cc12 | 10.3
CCOC(=O)C(=O)Nc1nc(C23CC4CC(CC(C4)C2)C3)cs1 | 3.2
OCCCc1nc2ccccc2n1Cc1ccccc1 | 2.4
CN(C)CCNC(=O)/C(=N\O)c1ccccn1 | 15.9
C=CCN1C(=O)/C(=C\c2ccc(-c3cc(Cl)cc(Cl)c3)o2)SC1=S | 1.7
